# Several values for one entry are separate records, joined by “and”; a condition that tells them apart may be missing. Equal values may be shown once. Records with an inconclusive call do not appear. Entries that show only a call come without a potency. Values without a mark were called inactive. Activity calls are given as the source filed them. Calls follow the shape of the dose curve; as a rule, active = well fitted curve in the direction sought with a large enough effect in the repeat runs; inconclusive = weak or mixed curves; inactive = no such curve, though single readings can be large; an effect the other way counts as inactive or inconclusive.
# Molecular target: Cytochrome P450 1A2 (Homo sapiens) (UniProt P05177)
# Sequence (P05177 whole entry, looked up): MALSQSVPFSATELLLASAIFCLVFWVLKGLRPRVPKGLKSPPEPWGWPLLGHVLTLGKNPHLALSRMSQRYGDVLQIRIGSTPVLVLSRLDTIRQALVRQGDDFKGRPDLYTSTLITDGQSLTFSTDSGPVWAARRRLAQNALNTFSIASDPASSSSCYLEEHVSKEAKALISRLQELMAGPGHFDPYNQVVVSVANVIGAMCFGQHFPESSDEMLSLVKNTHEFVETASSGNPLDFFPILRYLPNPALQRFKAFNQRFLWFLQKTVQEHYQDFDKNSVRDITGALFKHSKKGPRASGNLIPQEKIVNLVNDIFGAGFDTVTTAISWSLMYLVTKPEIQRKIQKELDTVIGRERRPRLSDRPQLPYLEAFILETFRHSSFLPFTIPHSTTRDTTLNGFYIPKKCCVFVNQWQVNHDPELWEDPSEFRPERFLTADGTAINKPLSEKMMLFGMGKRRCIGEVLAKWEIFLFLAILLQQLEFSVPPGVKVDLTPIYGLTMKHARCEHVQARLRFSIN
# Assay: Cytochrome P450 Family 1 Subfamily A Member 2 (CYP1A2) small molecule antagonists: luciferase reporter qHTS assay (AID 1671199)
# Conditions: P450-Glo CYP1A2 enzyme, luciferin luminescence, 1 h; series mostly up to 53 µM
# In short: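 Luminescence from luciferin formed by CYP1A2 from a proluciferin substrate, read 20 min after detection reagent. Compound was pre-incubated 10 min with enzyme-substrate, and reaction started with NADPH regeneration solution for 1 h at room temperature; furafylline control.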
# Also: nearly all actives have a fitted effect of over 50% in size.
# Potency is read from the fitted curve at half-maximal effect.
row,SMILES,Potency
1,O=C(c1ccc(O)cc1O)c1ccc(O)cc1O,12.6 µM (active) and 11.2 µM (active)
2,CCCN(CCC)c1c([N+](=O)[O-])cc(C(F)(F)F)c(N)c1[N+](=O)[O-],2 µM (active)
3,C[C@]12CCC(=O)C=C1CC[C@@H]1[C@@H]2[C@@H](O)C[C@@]2(C)[C@H]1CC[C@]2(O)C(=O)COC(=O)CCC(=O)O,inactive

# Molecular target: Voltage-gated inwardly rectifying potassium channel KCNH2 (Homo sapiens) (UniProt Q12809)
# Sequence (Q12809 whole entry, looked up): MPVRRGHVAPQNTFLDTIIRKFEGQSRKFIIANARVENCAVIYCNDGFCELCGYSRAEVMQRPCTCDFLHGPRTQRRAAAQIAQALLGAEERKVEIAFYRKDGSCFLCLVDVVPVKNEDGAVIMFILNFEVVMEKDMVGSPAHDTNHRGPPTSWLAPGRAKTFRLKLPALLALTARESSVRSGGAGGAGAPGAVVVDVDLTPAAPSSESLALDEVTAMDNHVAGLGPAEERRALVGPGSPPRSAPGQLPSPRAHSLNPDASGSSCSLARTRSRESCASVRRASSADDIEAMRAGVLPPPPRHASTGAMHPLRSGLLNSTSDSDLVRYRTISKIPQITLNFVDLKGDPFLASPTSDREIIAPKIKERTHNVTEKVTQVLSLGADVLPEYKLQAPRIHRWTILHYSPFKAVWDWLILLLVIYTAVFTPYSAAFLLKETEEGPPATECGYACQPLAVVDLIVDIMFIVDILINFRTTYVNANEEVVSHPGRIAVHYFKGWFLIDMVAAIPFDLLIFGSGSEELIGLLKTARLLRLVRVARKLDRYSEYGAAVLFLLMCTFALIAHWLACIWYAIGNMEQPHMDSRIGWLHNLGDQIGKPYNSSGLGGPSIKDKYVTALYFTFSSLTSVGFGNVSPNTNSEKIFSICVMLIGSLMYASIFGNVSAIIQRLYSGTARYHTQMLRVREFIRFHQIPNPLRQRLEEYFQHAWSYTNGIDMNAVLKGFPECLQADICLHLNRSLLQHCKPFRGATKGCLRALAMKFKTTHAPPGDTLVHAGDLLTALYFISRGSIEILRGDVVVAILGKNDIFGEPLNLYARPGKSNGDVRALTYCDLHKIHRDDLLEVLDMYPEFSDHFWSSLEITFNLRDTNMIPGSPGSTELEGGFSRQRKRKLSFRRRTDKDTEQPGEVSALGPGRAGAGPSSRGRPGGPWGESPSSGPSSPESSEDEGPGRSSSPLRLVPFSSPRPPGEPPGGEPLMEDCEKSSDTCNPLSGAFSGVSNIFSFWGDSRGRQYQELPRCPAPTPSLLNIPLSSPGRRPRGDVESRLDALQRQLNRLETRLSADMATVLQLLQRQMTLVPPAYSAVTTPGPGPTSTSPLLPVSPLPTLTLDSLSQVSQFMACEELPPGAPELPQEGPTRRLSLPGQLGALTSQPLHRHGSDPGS
# Assay: Human Ether-a-go-go-Related Gene (hERG) channel small molecule antagonists: fluorescence cell-based qHTS assay (AID 1671200);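 as to activity change, negative = inhibition: hERG-expressing U2OS cells given a thallium stimulus after FluxOR II dye loading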
# Conditions: hERG-U2OS cells, FluxOR thallium flux fluorescence; series mostly up to 76.8 µM
# In short: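 Read-out: thallium influx as a surrogate for potassium, tracked as fluorescence (480 nm ex/540 nm em) every second for 2 min after Stimulus Buffer addition in dye-loaded hERG-U2OS cells.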
SMILES,Potency,"activity change, negative = inhibition"
Cc1cc(C2CCCCC2)n(O)c(=O)c1,inactive,–
CNC(=O)c1ccccc1,inactive,–
Oc1cccc2cc3cccc(O)c3c(O)c12,inactive,–
Nc1ccc(N)c2ccccc12,inactive,–
CCCC(C)c1ccccc1O (centres undefined),inactive,–
CC(C)C(C)(C)C(C)(C)C(C)(C)S,inactive,–
Cc1ccc2oc(CN(Cc3ccccc3)C(=O)Nc3c(F)cc(F)cc3F)c(-c3ccc(Cl)cc3)c2c1,inactive,–
CC(C)CCCCCCCCCCCCCCC(=O)O,inactive,–
O=C(Nc1cccc(C(F)(F)F)c1)c1cc(Br)cc(Br)c1O,inactive,–
Clc1ccccc1C(c1ccccc1)(c1ccccc1)n1ccnc1,19.5 µM (active) and 16.9 µM (active),–
N=C1N=C(N)c2ccccc21,inactive,–
NC(=O)CC[C@@H]1NC(=O)[C@H](Cc2ccccc2)NC(=O)[C@H](Cc2ccc(O)cc2)NC(=O)CCSSC[C@@H](C(=O)N2CCC[C@H]2C(=O)N[C@@H](CCCN=C(N)N)C(=O)NCC(N)=O)NC(=O)[C@H](CC(N)=O)NC1=O,inactive,–
CCCCCCCCCCn1cc[n+](CCCCCCCCCC)c1C,490 nM (active),–
O=C(Oc1cccc2cccnc12)c1ccccc1,inactive,–
Nc1ccc2cc(S(=O)(=O)O)cc(O)c2c1N=Nc1ccccc1C(F)(F)F,inactive,–
OC1(c2ccc(Cl)c(C(F)(F)F)c2)CCN(CCCC(c2ccc(F)cc2)c2ccc(F)cc2)CC1,239 nM (active),–

SMILES,Potency,"activity change, negative = inhibition"
CCCCCCCCCCC=O,inactive,–
CCCCCCCCCCCCCC[P+](CCCC)(CCCC)CCCC (tested in a mixture with another compound),124 nM (active),–
CCN(CC)CCCC(C)Nc1c2ccc(Cl)cc2nc2ccc(OC)cc12 (centres undefined),inactive,–
O=C(OC[C@H]1O[C@@H](OC(=O)c2cc(O)c(O)c(OC(=O)c3cc(O)c(O)c(O)c3)c2)[C@H](OC(=O)c2cc(O)c(O)c(OC(=O)c3cc(O)c(O)c(O)c3)c2)[C@@H](OC(=O)c2cc(O)c(O)c(OC(=O)c3cc(O)c(O)c(O)c3)c2)[C@@H]1OC(=O)c1cc(O)c(O)c(OC(=O)c2cc(O)c(O)c(O)c2)c1)c1cc(O)c(O)c(OC(=O)c2cc(O)c(O)c(O)c2)c1,–,1.88% [at 15.8 µM]
Clc1ccc2n[nH]nc2c1,inactive,–
O=c1[nH]cnc2nc[nH]c12,inactive,–
Fc1ccc(C(c2ccc(F)cc2)N2CCN(C/C=C/c3ccccc3)CC2)cc1,848 nM (active),–
NNc1nc(-c2ccc([N+](=O)[O-])cc2)cs1,19500 nM (active),–
CCC(N)(CO)CO,inactive,–
O=c1cc(-c2ccc(O)cc2)oc2cc(O)cc(O)c12,inactive,–
C=C(C)C(=O)OCC(O)COc1ccc(C(C)(C)c2ccc(OCC(O)COC(=O)C(=C)C)cc2)cc1 (centres undefined),inactive,–
Nc1ccc2c3c(cccc13)-c1ccccc1-2,inactive,–
C[C@@H]1C[C@H]2[C@@H]3CCC4=CC(=O)C=C[C@]4(C)[C@@]3(Cl)[C@@H](O)C[C@]2(C)[C@@]1(OC(=O)c1ccco1)C(=O)CCl,inactive,–
NC(=NCCCCCCN=C(N)/N=C(\N)Nc1ccc(Cl)cc1)/N=C(\N)Nc1ccc(Cl)cc1,inactive,–
CCCCC(CC)COP(=O)(O)OCC(CC)CCCC (centres undefined),inactive,–
Cc1oc(-c2ccccc2)nc1CCC(=O)c1ccc(CC2SC(=O)NC2=O)cc1 (centres undefined),inactive,–

# Molecular target: Cytochrome P450 3A4 (Homo sapiens) (UniProt P08684)
# Sequence (P08684 whole entry, looked up): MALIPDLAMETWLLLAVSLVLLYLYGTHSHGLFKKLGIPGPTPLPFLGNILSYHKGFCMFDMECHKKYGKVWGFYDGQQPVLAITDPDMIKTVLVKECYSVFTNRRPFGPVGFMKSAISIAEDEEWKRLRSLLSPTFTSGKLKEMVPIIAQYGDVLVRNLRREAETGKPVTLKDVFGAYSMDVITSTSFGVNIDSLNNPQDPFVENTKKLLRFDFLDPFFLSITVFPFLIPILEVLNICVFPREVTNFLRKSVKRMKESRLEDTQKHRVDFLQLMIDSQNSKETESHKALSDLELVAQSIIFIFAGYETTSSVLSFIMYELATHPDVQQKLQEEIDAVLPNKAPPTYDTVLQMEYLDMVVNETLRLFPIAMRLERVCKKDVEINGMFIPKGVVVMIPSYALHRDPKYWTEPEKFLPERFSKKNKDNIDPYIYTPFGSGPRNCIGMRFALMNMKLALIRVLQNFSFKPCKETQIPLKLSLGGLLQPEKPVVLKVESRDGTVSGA
# Assay: Cytochrome P450 Family 3 Subfamily A Member 4 (CYP3A4) small molecule antagonists: luciferase reporter qHTS assay (AID 1671201)
# Conditions: P450-Glo CYP3A4 enzyme, luciferin luminescence, 1 h; series mostly up to 115 µM
# In short: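 Luminescent readout (RLU) proportional to CYP3A4 activity, from luciferin generated off a proluciferin substrate. Enzyme–substrate mix plus compound 10 min at room temp, NADPH regeneration 1 h, detection reagent 20 min.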
SMILES,Potency,"activity change, negative = inhibition"
CNC(=O)c1ccccc1,inactive,–
Oc1cccc2cc3cccc(O)c3c(O)c12,inactive,–
Cc1ccc2oc(CN(Cc3ccccc3)C(=O)Nc3c(F)cc(F)cc3F)c(-c3ccc(Cl)cc3)c2c1,2.44 µM (active),–
CC(C)CCCCCCCCCCCCCCC(=O)O,inactive,–
O=C(c1ccc(O)cc1O)c1ccc(O)cc1O,5.03 µM (active) and 8.94 µM (active),–
O=C(Nc1cccc(C(F)(F)F)c1)c1cc(Br)cc(Br)c1O,22.4 µM (active),–
N=C1N=C(N)c2ccccc21,inactive,–
CCCN(CCC)c1c([N+](=O)[O-])cc(C(F)(F)F)c(N)c1[N+](=O)[O-],12.6 µM (active),–
NC(=O)CC[C@@H]1NC(=O)[C@H](Cc2ccccc2)NC(=O)[C@H](Cc2ccc(O)cc2)NC(=O)CCSSC[C@@H](C(=O)N2CCC[C@H]2C(=O)N[C@@H](CCCN=C(N)N)C(=O)NCC(N)=O)NC(=O)[C@H](CC(N)=O)NC1=O,inactive,–
CCCCCCCCCCn1cc[n+](CCCCCCCCCC)c1C,31.8 µM (active),–
O=C(Oc1cccc2cccnc12)c1ccccc1,inactive,–
OC1(c2ccc(Cl)c(C(F)(F)F)c2)CCN(CCCC(c2ccc(F)cc2)c2ccc(F)cc2)CC1,inactive,–
CCCCCCCCCCC=O,inactive,–
CCN(CC)CCCC(C)Nc1c2ccc(Cl)cc2nc2ccc(OC)cc12 (centres undefined),inactive,–
O=C(OC[C@H]1O[C@@H](OC(=O)c2cc(O)c(O)c(OC(=O)c3cc(O)c(O)c(O)c3)c2)[C@H](OC(=O)c2cc(O)c(O)c(OC(=O)c3cc(O)c(O)c(O)c3)c2)[C@@H](OC(=O)c2cc(O)c(O)c(OC(=O)c3cc(O)c(O)c(O)c3)c2)[C@@H]1OC(=O)c1cc(O)c(O)c(OC(=O)c2cc(O)c(O)c(O)c2)c1)c1cc(O)c(O)c(OC(=O)c2cc(O)c(O)c(O)c2)c1,–,-11% [at 23.6 µM]
Clc1ccc2n[nH]nc2c1,inactive,–
O=c1[nH]cnc2nc[nH]c12,inactive,–
Fc1ccc(C(c2ccc(F)cc2)N2CCN(C/C=C/c3ccccc3)CC2)cc1,inactive,–
NNc1nc(-c2ccc([N+](=O)[O-])cc2)cs1,5.03 µM (active),–
CCC(N)(CO)CO,inactive,–
C[C@]12CCC(=O)C=C1CC[C@@H]1[C@@H]2[C@@H](O)C[C@@]2(C)[C@H]1CC[C@]2(O)C(=O)COC(=O)CCC(=O)O,inactive,–
C=C(C)C(=O)OCC(O)COc1ccc(C(C)(C)c2ccc(OCC(O)COC(=O)C(=C)C)cc2)cc1 (centres undefined),inactive,–
Nc1ccc2c3c(cccc13)-c1ccccc1-2,18 µM (active),–
CCCCC(CC)COP(=O)(O)OCC(CC)CCCC (centres undefined),inactive,–

# Source: PubChem BioAssay (Tox21)
